# Compound activity from PubChem.
# CYP2C9 activ: human CYP2C9 activators, primary screen, biochemical, luminescence | AID 1024, 2008 | 96,000 tested, 1.4% active | recombinant CYP2C9, luciferin-H conversion; stronger effect = higher value; factor 1 = untreated enzyme, 0 = blocked | Cytochrome P450 2C9 (Homo sapiens), P11712 | activation factor at 5 µM;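 active means activation factor of 2 or more for CYP2C9 at a 5 µM dose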
# PLAP act: PLAP enzyme activators, biochemical, luminescence, HTS | AID 696, 2007 | purified PLAP enzyme, luminescent substrate read-out; stronger effect = higher value | Alkaline phosphatase, placental type (Homo sapiens), P05187 | activation fold at 20 µM | 96,000 tested, 1.2% active; in the data active means activation fold above about 2
# CYP2C19 inh: blockers of cytochrome P450 2C19 activity – biochemical, luminescence, ADME assay, primary screen; P33261; CYP2C19 Supersomes, luciferin-H EGE luminescence, 30 min; inhibition, % at 5 µM; 96,000 tested, 21% active; AID 778, 2007;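 active means CYP2C19 inhibition above a set limit at 5 µM in the primary screen, cut at about 50% in these data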
# Target sequence (P33261 whole entry, looked up): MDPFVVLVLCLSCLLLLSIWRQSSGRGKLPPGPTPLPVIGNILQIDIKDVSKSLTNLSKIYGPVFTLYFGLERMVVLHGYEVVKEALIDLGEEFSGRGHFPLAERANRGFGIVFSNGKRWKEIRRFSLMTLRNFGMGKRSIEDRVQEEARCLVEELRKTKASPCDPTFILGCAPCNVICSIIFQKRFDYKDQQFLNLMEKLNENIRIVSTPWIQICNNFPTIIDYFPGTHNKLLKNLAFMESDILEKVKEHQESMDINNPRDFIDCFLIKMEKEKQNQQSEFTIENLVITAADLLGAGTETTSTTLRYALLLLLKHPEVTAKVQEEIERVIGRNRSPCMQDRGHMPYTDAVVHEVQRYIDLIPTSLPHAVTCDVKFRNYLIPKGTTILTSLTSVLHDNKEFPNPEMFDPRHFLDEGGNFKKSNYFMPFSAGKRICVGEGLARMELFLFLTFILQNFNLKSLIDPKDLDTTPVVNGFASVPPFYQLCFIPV
# CYP2C9 inhib: blockers of cytochrome P450 2C9 activity – biochemical, luminescence, ADME assay, primary screen. CYP2C9 Supersomes, luciferin-H conversion. inhibition, % at 5 µM. 96,000 tested, 20% active. AID 777, 2007;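 active means blocking of liver enzyme CYP2C9 beyond about 50% at 5 µM, limit read from the data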
# CYP2C19 act: human CYP2C19 activators, primary screen, biochemical, luminescence | 96,000 tested, under 10 active | recombinant CYP2C19, luciferin-H EGE luminescence; stronger effect = higher value; 0 = fully inhibited enzyme, 1 = untreated enzyme | Cytochrome P450 2C19 (Homo sapiens), P33261 | activation factor at 5 µM | AID 1025, 2008;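 active means activation factor of at least 2 at 5 µM in the primary screen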
# A number is an active result; . = inactive. Rows were chosen to be rich in hits. Some 31% of all compounds tested hit in one or more screens of this group.
SMILES,CYP2C9 activ,PLAP act,CYP2C19 inh,CYP2C9 inhib,CYP2C19 act
CCN(CCNC(=O)C1CCN(S(=O)(=O)c2cccc3cccnc23)CC1)c1ccccc1,3,.,.,.,.
N#CC1=C(N)NC(SCc2ccccc2)=C(C#N)C12CCCCC2,.,.,99.9,100.0,.
CCOC(=O)c1cnc2c(C(=O)OC)cccc2c1NCCN1CCOCC1,.,.,.,.,.
CCOC(=O)c1cccc(NC(=O)CSc2nnc(COc3ccc(Cl)cc3)o2)c1,.,.,.,.,.
CC1CCCCN1S(=O)(=O)c1cccc2cccnc12 (stereo not drawn),3.9,.,79,.,.
Cc1ccc(-n2nc3c(c2NC(=O)c2ccc(Br)o2)CSC3)c(C)c1,.,.,.,67,.
CC(C)N1CC(C(=O)Nc2nc3ccccc3s2)CC1=O (stereo not drawn),.,.,.,.,.
N#CC1=C(N)OC2=C(CC/C2=C\c2ccccc2)C1c1ccccc1 (stereo not drawn),.,.,.,70.0,.
O=C(CSc1nccn1-c1cccc(Cl)c1)Nc1ccc2c(c1)OCCO2,.,.,66.2,66.0,.
Cc1ccc(-c2csc3nc(C)n(-n4cccc4)c(=O)c23)o1,.,.,.,.,.
O=C(c1cccn2c(=O)c3cc(Cl)ccc3nc12)N1CCOCC1,.,.,.,.,.
CCOc1ccccc1-n1nnnc1SCC(=O)Nc1cc2oc3ccccc3c2cc1OC,.,.,.,50.8,.
CCN(CC)S(=O)(=O)c1csc(C(=O)NCc2ccccc2)c1,.,.,.,.,.
O=C(Nc1ccccc1C(=O)Nc1ccc2c(c1)OCO2)c1ccco1,.,.,50.6,97.3,.
CCOc1ccc(N2C(=O)C3C4C=CC(CC4)C3C2=O)c([N+](=O)[O-])c1 (stereo not drawn),.,.,.,.,.
COc1cc(-c2nnn(CC(=O)NC3CCS(=O)(=O)C3)n2)ccc1OCc1ccccc1 (stereo not drawn),.,.,51.7,69.2,.
COc1ccc(-c2nnc(CSc3nc4ccccc4c(=O)n3C)o2)cc1OC,.,.,80,86,.
Cc1cc(Cl)ccc1OCCCC(=O)Nc1cccnc1,.,.,50,.,.
C=C(C)CSc1nnc2n(C)c(=O)c3c4c(sc3n12)CCC4,.,.,55,56,.
O=C(c1ccc(S(=O)(=O)Nc2ccccc2)cc1)N1CCOCC1,.,.,.,.,.
CC1CCCCC1n1c(=S)[nH]c2ccccc2c1=O (stereo not drawn),.,.,72.0,.,.
CC1(C)CC(=O)CC(=NCC(=O)O)C1,.,.,.,.,.
O=C(c1noc2c1CCc1ccccc1-2)N1CCCc2ccccc21,.,.,51.8,.,.
COC(=O)c1sc(S(=O)(=O)N2CCN(c3ccc(OC)cc3)CC2)c(C(=O)OC)c1C,.,.,.,.,.
Cc1ccc(NC(=O)CC(NCCN2CCOCC2)C(=O)O)cc1Cl (stereo not drawn),.,.,.,.,.
SMILES,CYP2C9 activ,PLAP act,CYP2C19 inh,CYP2C9 inhib,CYP2C19 act
CCOc1ccc(CN2CCN(S(=O)(=O)c3ccc(NC(C)=O)cc3)CC2)cc1OC,.,.,.,.,.
CCC(C(=O)OCC(=O)Nc1c(C)n(C)n(-c2ccccc2)c1=O)c1ccccc1 (stereo not drawn),.,.,.,.,.
CC(=O)C1=C(O)C(=O)N(CCc2c[nH]c3ccccc23)C1c1cccc(O)c1 (stereo not drawn),.,.,.,.,.
COc1cc(C)nc(N2CCCC(C(=O)Nc3cc(Cl)ccc3OC)C2)n1 (stereo not drawn),.,.,84.4,.,.
CC1(C)CC(=O)c2cc(C(=O)NCc3ccco3)c(=O)n(-c3ccccc3)c2C1,.,.,.,.,.
C=CCOc1c(Br)cc(CNn2nnnc2N)cc1OCC,.,.,.,.,.
Brc1cccc(-c2nc(-c3ccncc3)no2)c1,.,.,96.8,51.6,.
CCOC(=O)C1=C(N)OC2=C(C(=O)CCC2)C1c1ccc(C)s1 (stereo not drawn),.,.,53,.,.
COc1ccc(OC)c(NC(=O)C2C3CCC(O3)C2C(=O)O)c1 (stereo not drawn),.,.,.,.,.
O=[N+]([O-])c1cc(S(=O)(=O)Nc2ccccc2)ccc1-n1nnc2ccccc21,.,.,51,72,.
Cc1noc(C)c1C(=O)OCC(=O)c1c[nH]c2ccccc12,.,.,91,88,.
COc1cccc(-c2nc(N3CCC(C)CC3)c3ccccc3n2)c1O,.,.,.,.,.
Nc1cc(C2CCCC2)nn1-c1ccccc1,.,.,92.4,.,.
CS(=O)(=O)N1CCN(C(=O)c2ccncc2)CC1,.,.,.,.,.
O=C(OCc1cc2ccccc2[nH]c1=O)C1CCCCC1,.,.,88.7,95.7,.
CCN(CC)S(=O)(=O)c1ccc(S(=O)(=O)Nc2ccc(C(=O)N3CCCC3)cc2)cc1,.,.,51.4,99.1,.
O=c1[nH]c2ccc(NC(=S)Nc3ccccc3Cl)cc2[nH]1,.,.,.,.,.
Cn1cccc1C(=O)OCc1csc(-c2ccccc2)n1,.,.,.,.,.
Cc1cccc(SCc2noc(C(=O)NC(C)C)c2C(=O)O)c1,.,.,.,55,.
CCOC(=O)c1sc2nc(CSc3nc4ccccc4n3CC)[nH]c(=O)c2c1C,.,.,.,68,.
CC(C)C(=O)N1CCN(c2ccccc2NC(=O)c2cccc(Cl)c2)CC1,.,.,.,.,.
CC(=O)Nc1ccc(S(=O)(=O)NNC(=O)c2ccc(C)cc2)cc1,.,.,53,.,.
O=C(Nc1cccc(Cl)c1N1CCCC1)c1ccc(Br)o1,.,.,.,.,.
COc1ccc(NC(=O)CN(c2cc(C)cc(C)c2)S(=O)(=O)c2c(C)noc2C)cc1,.,.,.,.,.
CCOC(=O)c1oc2ccccc2c1CN1CCN(c2ccccc2)CC1,.,.,52,.,.
SMILES,CYP2C9 activ,PLAP act,CYP2C19 inh,CYP2C9 inhib,CYP2C19 act
O=[N+]([O-])c1ccc(NC(=S)NCCc2ccc(Cl)cc2)cc1,.,.,.,.,.
Cc1onc(-c2ccccc2Cl)c1C(=O)Nc1cnn(Cc2ccccc2)c1,.,.,.,.,.
CCCCOCCCNC(=O)C1CCCCC1,.,.,.,.,.
CCN(CC)S(=O)(=O)c1csc(C(=O)NC2CCCCC2)c1,.,.,.,62,.
C/C=C(\C)c1nnc(NC(=O)c2ccco2)s1,.,.,.,.,.
COc1cc(CN(C)CC(=O)c2[nH]c(C)c(C(C)=O)c2C)ccc1OC(F)F,.,.,73,70,.
